# From PubChem BioAssay (NCI)
# About 83,000 compounds went through this panel and 20% of them were active in at least one assay; those are over-represented in the sample as a whole.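 Testing used 96-well plates and a 48-hour single-concentration exposure. Example: -40 means 40% of the starting cells died.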 A number with no mark means an inactive call. Calls of active or inactive are those of the source. How the source made its calls: active means growth percent below 10; inactive means the rest.
# How the values were obtained:
# Experiment in all cases: NCI-60 one-dose screen, 48 h (100 = growth as untreated, 0 = no growth, -100 = all killed)
# Details in all cases: 10 µM unless noted
# DU-145 prostate = tested on: DU-145 prostate
# K-562 leukemia = tested on: K-562 leukemia
# MALME-3M melanoma = tested on: MALME-3M melanoma
# MDA-MB-231 breast = tested on: MDA-MB-231 breast
# RXF 393 renal = tested on: RXF 393 renal
# SF-268 CNS = tested on: SF-268 CNS
# SF-295 CNS = tested on: SF-295 CNS
# SF-539 CNS = tested on: SF-539 CNS
# UACC-257 melanoma = tested on: UACC-257 melanoma
# M14 melanoma = tested on: M14 melanoma
# HCT-15 colon = tested on: HCT-15 colon
# HT29 colon = tested on: HT29 colon
# SNB-75 CNS = tested on: SNB-75 CNS
# SNB-19 CNS = tested on: SNB-19 CNS
# U251 CNS = tested on: U251 CNS
# PC-3 prostate = tested on: PC-3 prostate
# SK-MEL-5 melanoma = tested on: SK-MEL-5 melanoma
# UACC-62 melanoma = tested on: UACC-62 melanoma
# LOX IMVI melanoma = tested on: LOX IMVI melanoma
# SK-MEL-28 melanoma = tested on: SK-MEL-28 melanoma
SMILES,growth (DU-145 prostate),growth (K-562 leukemia),growth (MALME-3M melanoma),growth (MDA-MB-231 breast),growth (RXF 393 renal),growth (SF-268 CNS),growth (SF-295 CNS),growth (SF-539 CNS),growth (UACC-257 melanoma),growth (M14 melanoma),growth (HCT-15 colon),growth (HT29 colon),growth (SNB-75 CNS),growth (SNB-19 CNS),growth (U251 CNS),growth (PC-3 prostate),growth (SK-MEL-5 melanoma),growth (UACC-62 melanoma),growth (LOX IMVI melanoma),growth (SK-MEL-28 melanoma)
COc1ccc(S(=O)(=O)n2c3ccccc3n3ncc(-c4nnc(C)o4)c23)cc1,22.8%,15.4%,66.9%,30.1%,-22.2% (active),53%,6.74% (active),-1.67% (active),84.1%,15.4%,20.3%,11.2%,14.1%,23%,31.6%,36.5%,21.3%,27.3%,36.8%,65.3%
COc1ccc(/C=C(/C#N)n2nnc3cccc(F)c32)cc1,-10.7% (active),12.8%,32.5%,0.925% (active),-37.9% (active),28.2%,16%,-39.3% (active),41.1%,-27% (active),13.2%,1.29% (active),-43.5% (active),24.6%,14.3%,27.1%,-7.21% (active),17.9%,5.5% (active),48.1%
c1ccc(Nc2cc(-c3cccnc3)[nH]n2)cc1,100%,101%,118%,107%,107%,85.8%,97.6%,70.2%,100%,117%,101%,100%,52.8%,77.9%,84%,102%,101%,102%,103%,105%
COc1ccc(C(=O)C[C@]2(O)C(=O)Nc3c(Cl)ccc(Cl)c32)cc1,21.7%,13.6%,51.1%,49%,-3.05% (active),61.9%,4.67% (active),-11.6% (active),63.9%,5.9% (active),22.6%,15.9%,-39.5% (active),38.9%,33.9%,34.3%,34.6%,46.4%,45.9%,60.4%
O=C(COc1ccc(/C=C2\Cc3ccc(Cl)cc3C2=O)cc1)Nc1nc2ccccc2s1,115%,86.4%,132%,96%,88.4%,112%,108%,98.9%,105%,103%,106%,116%,88%,98%,97.8%,92%,105%,98.2%,72.8%,108%
Cc1ccc(C(=O)N/N=C/c2cccc([N+](=O)[O-])c2)cn1,100%,101%,114%,95.6%,110%,110%,107%,98.6%,95.6%,112%,109%,114%,94.2%,98.5%,107%,95.4%,98.9%,98.1%,105%,103%
Cc1cc(N2CCCC2)nc(N(CCCNc2ccnc3cc(Cl)ccc23)Cc2ccccn2)n1,62.7%,11.3%,39.4%,45.2%,25.8%,62.5%,66%,9.89% (active),49.4%,-15.9% (active),32.3%,11.2%,77.4%,65.9%,55.3%,52%,50.9%,79.8%,32.3%,69.8%
CCN(CC)S(=O)(=O)c1ccc(NC(=O)CSc2nnc(C)n2-c2ccccc2)cc1,120%,88.5%,132%,108%,110%,97.7%,115%,101%,95.4%,116%,113%,111%,98.5%,102%,104%,95.2%,105%,92.8%,102%,108%
COc1cc(C(=O)c2cc(C)c3[nH]c4ccc(O)cc4c3c2C)cc(OC)c1OC,-13.4% (active),7.07% (active),-8.11% (active),28.3%,31.9%,24%,9.6% (active),1.71% (active),64.8%,22.3%,8.88% (active),14.5%,37.3%,54.1%,11.5%,24.9%,-49.4% (active),59.8%,13%,55.7%
CC(=O)OC[C@H]1OC(Sc2sc(C(=O)c3ccc(Br)cc3)c(N)c2-c2nc3ccccc3s2)[C@H](OC(C)=O)[C@@H](OC(C)=O)[C@H]1OC(C)=O (stereo not given in full),110%,92.2%,98.1%,80.6%,115%,93%,97.1%,95.2%,104%,96.1%,99.7%,106%,74.5%,87.4%,96.2%,70.8%,36.3%,60.4%,96.8%,104%
CCN(CC)CCNC(=O)c1cn2ncnc(Oc3ccc(NC(=O)Nc4ccc(Cl)c(C(F)(F)F)c4)cc3)c2c1C,-53.3% (active),-79.1% (active),-81.1% (active),-94.6% (active),-36.3% (active),-64.6% (active),-87.4% (active),-93.1% (active),-83.2% (active),-83.3% (active),-65.2% (active),-68.2% (active),-27% (active),-83.4% (active),-78% (active),-79.2% (active),-99% (active),-81.2% (active),-98.8% (active),-89.9% (active)
CCCC1CCC(O)(C(C)(O)C(=O)NC2C(=O)N3NCCCC3C(=O)N(O)C(C)C(=O)N3NCCCC3C(=O)N3NCC(O)CC3C(=O)NC(C)C(=O)OC2C(C)C)OC1CC (stereo not given),-99% (active),-61.6% (active),-71.7% (active),-66.3% (active),-54.3% (active),-82.1% (active),-85.3% (active),-95.1% (active),-83.3% (active),-60.9% (active),-64.1% (active),-55.6% (active),-83% (active),-81.5% (active),-74.2% (active),-86% (active),-97.3% (active),-71.8% (active),-72.9% (active),-99.3% (active)
COc1ccc(C(=O)n2nc(-c3ccccc3)nc2N)cc1OC,104%,80.1%,102%,85.1%,98.3%,95.4%,103%,91%,98.4%,105%,96.8%,91.9%,81.1%,95.7%,90.4%,87.9%,93.3%,86.7%,91.7%,107%
O=C1NC(=O)C(Cn2cnc3ccccc32)N1 (stereo not given),110%,106%,103%,103%,114%,100%,104%,96.4%,101%,103%,101%,105%,85.7%,95.5%,101%,95%,101%,98.5%,97.8%,104%
O=c1c2cccc(Cl)c2sc2c(NCCCNCCO)nc3ccccc3c12,13.9%,-48.1% (active),77.8%,-25.3% (active),50.3%,42.1%,73.9%,27.4%,97%,-72.7% (active),-24.3% (active),-51.7% (active),51.9%,45.7%,10.8%,41.8%,81.8%,66.2%,-93.1% (active),72.1%
O=c1c2cc(F)ccc2sc2c(N3CCNCC3)nc3ccccc3c12,-31.5% (active),-38.2% (active),84.8%,-29.1% (active),58.1%,55.1%,92.1%,29.8%,92.1%,-52.7% (active),-40.7% (active),-37.7% (active),70.2%,65.3%,-24.2% (active),48.7%,76.8%,59.5%,-99.1% (active),57.7%
